Where a name gives a salt, the structure may show the parent alone. ± gives the standard deviation of the averaged measurements.
What was measured:
[1] = system: Saccharomyces cerevisiae BY4741 SeMeCo community; assay: mean cell size (pixel area) (pixels); higher = larger cells; details: 10 µM; 24 h; SM minimal medium
How it was run: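 Mean cell pixel area per well was determined by automated confocal microscopy with Harmony analysis of paraformaldehyde-fixed cells. The cells, a Saccharomyces cerevisiae BY4741 community of four plasmids that each complement one auxotrophy and carry a fluorescent marker, were incubated for 24 h with drug at a final 10 µM in SM medium in 384-well plates. Numbers are averaged over 3 replicates. Same SeMeCo high-content imaging drug screen: Selleck FDA-approved drugs at 10 µM, 24 h in SM medium, 384-well plates, 3 replicates.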

[2] = system: Saccharomyces cerevisiae BY4741 SeMeCo community; assay: z-score of prototroph abundance vs DMSO median; higher = larger share of this subpopulation than in DMSO controls; details: 10 µM; 24 h; SM minimal medium; subpopulation (auxotrophy): Prototroph
How it was run: (§1)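 Four plasmids, each restoring a single auxotrophy and encoding a distinct fluorescent protein, were carried by a Saccharomyces cerevisiae BY4741 community. After overnight growth to OD600 1.0 and dilution to 0.3, 70 µl per well was grown for 24 h in minimal SM medium on 384-well plates acoustically predosed with library drugs at 10 µM final. Following paraformaldehyde fixation, automated confocal microscopy was used, with single-auxotroph fluorescent strains defining thresholds and autofluorescence correction. Subpopulation abundance was then scored as a z-score against the vehicle-well median.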

[3] = system: Saccharomyces cerevisiae BY4741 SeMeCo community; assay: z-score of subpopulation abundance vs DMSO median, subpopulation auxotrophic for M; higher = larger share of this subpopulation than in DMSO controls; details: 10 µM; 24 h; SM minimal medium; subpopulation (auxotrophy): M
How it was run: as §1

[4] = system: Saccharomyces cerevisiae BY4741 SeMeCo community; assay: z-score of subpopulation abundance vs DMSO median, subpopulation auxotrophic for L; higher = larger share of this subpopulation than in DMSO controls; details: 10 µM; 24 h; SM minimal medium; subpopulation (auxotrophy): L
How it was run: as §1

[5] = system: Saccharomyces cerevisiae BY4741 SeMeCo community; assay: z-score of subpopulation abundance vs DMSO median, subpopulation auxotrophic for U; higher = larger share of this subpopulation than in DMSO controls; details: 10 µM; 24 h; SM minimal medium; subpopulation (auxotrophy): U
How it was run: as §1

[6] = system: Saccharomyces cerevisiae BY4741 SeMeCo community; assay: z-score of subpopulation abundance vs DMSO median, subpopulation auxotrophic for H; higher = larger share of this subpopulation than in DMSO controls; details: 10 µM; 24 h; SM minimal medium; subpopulation (auxotrophy): H
How it was run: as §1

[7] = system: Saccharomyces cerevisiae BY4741 SeMeCo community; assay: z-score of subpopulation abundance vs DMSO median, subpopulation auxotrophic for LU; higher = larger share of this subpopulation than in DMSO controls; details: 10 µM; 24 h; SM minimal medium; subpopulation (auxotrophy): LU
How it was run: as §1

[8] = system: Saccharomyces cerevisiae BY4741 SeMeCo community; assay: z-score of subpopulation abundance vs DMSO median, subpopulation auxotrophic for LM; higher = larger share of this subpopulation than in DMSO controls; details: 10 µM; 24 h; SM minimal medium; subpopulation (auxotrophy): LM
How it was run: as §1

[9] = system: Saccharomyces cerevisiae BY4741 SeMeCo community; assay: z-score of subpopulation abundance vs DMSO median, subpopulation auxotrophic for HM; higher = larger share of this subpopulation than in DMSO controls; details: 10 µM; 24 h; SM minimal medium; subpopulation (auxotrophy): HM
How it was run: as §1

[10] = system: Saccharomyces cerevisiae BY4741 SeMeCo community; assay: z-score of subpopulation abundance vs DMSO median, subpopulation auxotrophic for HU; higher = larger share of this subpopulation than in DMSO controls; details: 10 µM; 24 h; SM minimal medium; subpopulation (auxotrophy): HU
How it was run: as §1

[11] = system: Saccharomyces cerevisiae BY4741 SeMeCo community; assay: z-score of subpopulation abundance vs DMSO median, subpopulation auxotrophic for UM; higher = larger share of this subpopulation than in DMSO controls; details: 10 µM; 24 h; SM minimal medium; subpopulation (auxotrophy): UM
How it was run: as §1

[12] = system: Saccharomyces cerevisiae BY4741 SeMeCo community; assay: z-score of subpopulation abundance vs DMSO median, subpopulation auxotrophic for HL; higher = larger share of this subpopulation than in DMSO controls; details: 10 µM; 24 h; SM minimal medium; subpopulation (auxotrophy): HL
How it was run: as §1

[13] = system: Saccharomyces cerevisiae BY4741 SeMeCo community; assay: z-score of subpopulation abundance vs DMSO median, subpopulation auxotrophic for HLU; higher = larger share of this subpopulation than in DMSO controls; details: 10 µM; 24 h; SM minimal medium; subpopulation (auxotrophy): HLU
How it was run: as §1

[14] = system: Saccharomyces cerevisiae BY4741 SeMeCo community; assay: z-score of subpopulation abundance vs DMSO median, subpopulation auxotrophic for HLM; higher = larger share of this subpopulation than in DMSO controls; details: 10 µM; 24 h; SM minimal medium; subpopulation (auxotrophy): HLM
How it was run: as §1

[15] = system: Saccharomyces cerevisiae BY4741 SeMeCo community; assay: z-score of subpopulation abundance vs DMSO median, subpopulation auxotrophic for HUM; higher = larger share of this subpopulation than in DMSO controls; details: 10 µM; 24 h; SM minimal medium; subpopulation (auxotrophy): HUM
How it was run: as §1

[16] = system: Saccharomyces cerevisiae BY4741 SeMeCo community; assay: z-score of subpopulation abundance vs DMSO median, subpopulation auxotrophic for LUM; higher = larger share of this subpopulation than in DMSO controls; details: 10 µM; 24 h; SM minimal medium; subpopulation (auxotrophy): LUM
How it was run: as §1

[17] = system: Saccharomyces cerevisiae BY4741 SeMeCo community; assay: z-score of subpopulation abundance vs DMSO median, subpopulation auxotrophic for HLUM; higher = larger share of this subpopulation than in DMSO controls; details: 10 µM; 24 h; SM minimal medium; subpopulation (auxotrophy): HLUM
How it was run: as §1

SMILES | mean cell size [1] | z-score of prototroph abundance [2] | z-score of subpopulation abundance [3] | z-score of subpopulation abundance [4] | z-score of subpopulation abundance [5] | z-score of subpopulation abundance [6] | z-score of subpopulation abundance [7] | z-score of subpopulation abundance [8] | z-score of subpopulation abundance [9] | z-score of subpopulation abundance [10] | z-score of subpopulation abundance [11] | z-score of subpopulation abundance [12] | z-score of subpopulation abundance [13] | z-score of subpopulation abundance [14] | z-score of subpopulation abundance [15] | z-score of subpopulation abundance [16] | z-score of subpopulation abundance [17]
N#C/C(=C1/SC[C@@H](c2ccc(Cl)cc2Cl)S1)n1ccnc1 [Luliconazole] | 12 ± 0.31 | -8.67 | -2.68 | -1.35 | -0.31 | 18.4 | 0.85 | 1.33 | 7.54 | 10.5 | 11.7 | 4.75 | 5.26 | 16.8 | 10.6 | 4.52 | 11.1
CC(=O)[C@H]1CC[C@H]2[C@@H]3CCC4=CC(=O)CC[C@]4(C)[C@H]3CC[C@]12C [Progesterone] | 12.5 ± 0.23 | 0.96 | 0.64 | -1.51 | -0.24 | -1.35 | -1.24 | -0.71 | -0.71 | -0.6 | 0.01 | -0.85 | -1.13 | -0.24 | -0.62 | -0.61 | -1
COCCCN1CCC(NC(=O)c2cc(Cl)c(N)c3c2OCC3)CC1 [Prucalopride Succinate] | 12.5 ± 0.32 | -1.55 | 0.77 | -0.33 | 0.93 | -0.29 | 0.16 | -0.18 | 0.63 | 1.07 | 1.44 | 0.16 | 1.78 | 1.1 | 1.42 | 0.31 | 2.43
CC[C@H]1OC(=O)C[C@@H](O)[C@H](C)[C@@H](O[C@@H]2O[C@H](C)[C@@H](O)[C@H](N(C)C)[C@H]2O)[C@@H](CCN2C[C@H](C)C[C@H](C)C2)C[C@@H](C)C(=O)/C=C/C(C)=C/[C@@H]1CO[C@@H]1O[C@H](C)[C@@H](O)[C@@H](OC)[C@H]1OC [Tilmicosin phosphate] | 12.3 ± 0.3 | 0.18 | -0.36 | 0.06 | -0.3 | 2.1 | -0.57 | -0.81 | -0.03 | -0.34 | -0.01 | -0.13 | -0.18 | -0.09 | -0.09 | -0.25 | -0.75
CCC(=O)NS(=O)(=O)c1ccc(-c2c(-c3ccccc3)noc2C)cc1 [Parecoxib] | 12.6 ± 0.088 | -0.12 | 0.6 | 0.2 | -0.29 | 0.1 | -0.15 | 0.77 | 0.95 | -0.34 | 0.49 | 0.12 | 0.16 | 0.22 | -0.44 | 0.13 | -0.37
CCN(CC)CC#CCOC(=O)C(O)(c1ccccc1)C1CCCCC1 (centres undefined) [Oxybutynin] | 12.5 ± 0.29 | -0.02 | -0.18 | -0.14 | 0.19 | -0.43 | -0.54 | -0.42 | -0.23 | 0.37 | -0.47 | -0.47 | -0.2 | -0.46 | 0.54 | -0.32 | 1
N[C@@H]1CN(c2c(F)cc3c(=O)c(C(=O)O)cn([C@@H]4C[C@@H]4F)c3c2Cl)CC12CC2 [Sitafloxacin Hydrate] | 12.2 ± 0.062 | -1.39 | 0.3 | 0.29 | 1.07 | 0.2 | 0.44 | 0.69 | 0.61 | 1.54 | 1.53 | 0.18 | 0.03 | -0.5 | 0.81 | 0.98 | -0.03
Cc1cc(/C=C/c2ccc3cc(N(C)C)ccc3[n+]2C)c(C)n1-c1ccccc1 [pyrvinium] | 12.38 ± 0.085 | 0.55 | 0.61 | -1.29 | 0.84 | -3.04 | 0.05 | -0.19 | -0.29 | -0.67 | 1.08 | -1.44 | -0.46 | -0.3 | -0.73 | -0.14 | -0.49
CO/N=C(\C(=O)N[C@@H]1C(=O)N2C(C(=O)O)=CCS[C@H]12)c1csc(N)n1 [Ceftizoxime] | 12.47 ± 0.084 | 0.78 | 0.26 | -0.19 | -0.63 | – | -0.12 | -0.02 | -0.82 | -0.76 | -0.98 | -0.85 | -1.12 | -0.37 | -1.23 | -0.44 | -0.49
COc1ccnc(C[S+]([O-])c2nc3cc(-n4cccc4)ccc3[nH]2)c1C (centres undefined) [Ilaprazole sodium] | 12.7 ± 0.23 | -0.81 | 1.1 | 1.32 | -1.54 | 5.12 | -0.87 | 1.43 | 1.14 | -0.9 | -1.01 | 6.22 | 2.72 | 3.01 | 0.43 | 0.43 | 0.94
CCc1nc(N)nc(N)c1-c1ccc(Cl)cc1 [Pyrimethamine] | 12.3 ± 0.38 | 0.23 | -0.13 | -0.63 | -0.01 | – | -0.16 | 0.19 | -0.27 | -0.29 | -0.1 | -0.25 | 0 | -0.3 | 0.42 | 0.49 | -0.2
CN1CCN(CCCN2c3ccccc3Sc3ccc(Cl)cc32)CC1 [Prochlorperazine dimaleate salt] | 12.4 ± 0.15 | -0.98 | 0.75 | 0.41 | -0.36 | 1.05 | -0.07 | 0.75 | 1.58 | 0.89 | 0.65 | 0.69 | 0.49 | 0.12 | 1.51 | 1.88 | 0.48
CCC[C@@H]1C[C@@H](C(=O)N[C@@H]([C@H]2O[C@H](SC)[C@H](O)[C@@H](O)[C@H]2O)[C@@H](C)O)N(C)C1 [Lincomycin Hydrochloride Monohydrate] | 12.3 ± 0.19 | -0.67 | 0.19 | -0.22 | 0.86 | -0.54 | 0.94 | -0.56 | -0.07 | 0.41 | 0.42 | -0.46 | 0.91 | -0.3 | -0.11 | 0.4 | 0.63

Reference: the supplement of paper PMC8975748
